Assay results: ChEMBL document CHEMBL1157539, “Thousands of chemical starting points for antimalarial lead identification” (Nature, 2010)

How the values were obtained:
Type in all cases: functional
Plasmodium falciparum [1] = assay: GSK_TCMDC: Inhibition of Plasmodium falciparum 3D7 in whole red blood cells, using parasite LDH activity as an index of growth. Test compounds present at 2uM
Plasmodium falciparum [2] = assay: GSK_TCMDC: Inhibition of Plasmodium falciparum Dd2 in whole red blood cells, using parasite LDH activity as an index of growth. Test compounds present at 2uM
HepG2 = assay: GSK_TCMDC: Percent inhibition of human HepG2 cell line. Test compounds present at 10uM.

## CC1(C)N=C(N)N=C(N)N1c1ccc(I)cc1.Cl
Plasmodium falciparum [1]
  Inhibition: 92%
Plasmodium falciparum [2]
  Inhibition: 1%
HepG2
  Inhibition: 16%

## COc1ccc2nccc(N(C)CC3(O)CCC(NCc4cc5c(cn4)OCCO5)CC3)c2n1.Cl (stereo not drawn)
Plasmodium falciparum [1]
  Inhibition: 99%
Plasmodium falciparum [2]
  Inhibition: 14%
HepG2
  Inhibition: 1%

## CN(C)CCCN(C)c1cccc2c1nc(-c1cccnc1)n2CCNCc1ccccc1.O=C(O)C(F)(F)F
Plasmodium falciparum [1]
  Inhibition: 89%
Plasmodium falciparum [2]
  Inhibition: 88%
HepG2
  Inhibition: 4%

## CCCC(C)N(Cc1ccc(C(C)(C)C)cc1)C(=O)c1cccc(C#N)c1 (stereo not drawn)
Plasmodium falciparum [1]
  Inhibition: 86%
Plasmodium falciparum [2]
  Inhibition: 45%
HepG2
  Inhibition: 14%

## COc1ccc(-c2cc3nc4c(c(NCCCn5ccnc5)n3n2)CCCC4)cc1
Plasmodium falciparum [1]
  Inhibition: 95%
Plasmodium falciparum [2]
  Inhibition: 74%
HepG2
  Inhibition: 5%

## Cc1ccccc1C1CCN(C2CCC(NC(=O)/C=C/c3c[nH]c4ccccc34)CC2)CC1 (stereo not drawn)
Plasmodium falciparum [1]
  Inhibition: 100%
Plasmodium falciparum [2]
  Inhibition: 51%
HepG2
  Inhibition: 30%

## Cc1cccc2nc(-c3ccc(-c4ccc(NC(=O)Nc5ccc(F)c(F)c5F)cc4)s3)[nH]c12
Plasmodium falciparum [1]
  Inhibition: 100%
Plasmodium falciparum [2]
  Inhibition: 99%
HepG2
  Inhibition: 58%

## Cc1cc(C(=O)CN2C(=O)NC(C)(c3cccc4ccccc34)C2=O)c(C)n1Cc1ccco1 (stereo not drawn)
Plasmodium falciparum [1]
  Inhibition: 90%
Plasmodium falciparum [2]
  Inhibition: 23%
HepG2
  Inhibition: 0%

## COc1ccc2c(OC)ccc(CNCCCCCCNCc3ccc(OC)c4ccc(OC)cc34)c2c1.CS(=O)(=O)O
Plasmodium falciparum [1]
  Inhibition: 100%
Plasmodium falciparum [2]
  Inhibition: 98%
HepG2
  Inhibition: 100%

## O=C(NC1CC1)c1ccc(N2CCC(Cc3ccccc3)CC2)c([N+](=O)[O-])c1
Plasmodium falciparum [1]
  Inhibition: 96%
Plasmodium falciparum [2]
  Inhibition: 83%
HepG2
  Inhibition: 12%

## CCN1CCN(CCCNc2c3ccc(Cl)cc3nc3ccc(O)cc23)CC1
Plasmodium falciparum [1]
  Inhibition: 100%
Plasmodium falciparum [2]
  Inhibition: 1%
HepG2
  Inhibition: 32%
